Laboratory results reported in PubChem BioAssay (NCI).
Compounds without any hit were thinned out: in the full panel of roughly 83,000, 20% have a hit.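 Assay: single dose, 48 h. Readout: percent growth (0 = no net growth; negative = cell death). Active: <10.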

What was measured:
Test in all cases: NCI-60 one-dose screen, 48 h (100 = growth as untreated, 0 = no growth, -100 = all killed)
SK-MEL-2 melanoma = details: 10 µM
EKVX NSCLC = details: 10 µM
SN12C renal = details: 10 µM
UO-31 renal = details: 10 µM
TK-10 renal = details: 10 µM unless noted
ACHN renal = details: 10 µM
CAKI-1 renal = details: 10 µM
A498 renal = details: 10 µM
CCRF-CEM leukemia = details: 10 µM
MOLT-4 leukemia = details: 10 µM
RPMI-8226 leukemia = details: 10 µM
OVCAR-8 ovarian = details: 10 µM
OVCAR-5 ovarian = details: 10 µM
OVCAR-4 ovarian = details: 10 µM
SK-OV-3 ovarian = details: 10 µM
IGROV1 ovarian = details: 10 µM
OVCAR-3 ovarian = details: 10 µM
HS 578T breast = details: 10 µM
NCI/ADR-RES ovarian = details: 10 µM
SR leukemia = details: 10 µM

Measured: growth

Cc1cc2nc(CO)[nH]c2cc1C
inactive: SK-MEL-2 melanoma 83% | EKVX NSCLC 112% | SN12C renal 105% | UO-31 renal 85.8% | TK-10 renal 131% | ACHN renal 105% | CAKI-1 renal 110% | A498 renal 101% | CCRF-CEM leukemia 93.6% | MOLT-4 leukemia 103% | RPMI-8226 leukemia 87.9% | OVCAR-8 ovarian 101% | OVCAR-5 ovarian 100% | OVCAR-4 ovarian 103% | SK-OV-3 ovarian 108% | IGROV1 ovarian 108% | OVCAR-3 ovarian 105% | HS 578T breast 151% | NCI/ADR-RES ovarian 107%

O=c1[nH]c(O)c(/C=C2/C=Nc3ccccc32)[nH]1
inactive: SK-MEL-2 melanoma 104% | EKVX NSCLC 95% | SN12C renal 98.3% | UO-31 renal 68.7% | TK-10 renal 99.9% | ACHN renal 87% | CAKI-1 renal 106% | A498 renal 86% | CCRF-CEM leukemia 58.2% | MOLT-4 leukemia 73.7% | SR leukemia 76.3% | RPMI-8226 leukemia 78% | OVCAR-5 ovarian 96% | OVCAR-4 ovarian 90% | SK-OV-3 ovarian 112% | IGROV1 ovarian 93.8% | OVCAR-3 ovarian 100% | HS 578T breast 95.1% | NCI/ADR-RES ovarian 96.4%

CC(C)C(C#N)(C(C)C)C(C)C
inactive: SK-MEL-2 melanoma 98% | EKVX NSCLC 96.7% | SN12C renal 99.9% | UO-31 renal 81.5% | TK-10 renal 96% | ACHN renal 108% | CAKI-1 renal 95.6% | A498 renal 98.3% | CCRF-CEM leukemia 102% | MOLT-4 leukemia 104% | SR leukemia 89.8% | RPMI-8226 leukemia 96.5% | OVCAR-5 ovarian 108% | OVCAR-4 ovarian 109% | SK-OV-3 ovarian 109% | IGROV1 ovarian 103% | OVCAR-3 ovarian 107% | HS 578T breast 106% | NCI/ADR-RES ovarian 104%

O=[N+]([O-])c1ccc(O)c(S(=O)(=O)O)c1
inactive: SK-MEL-2 melanoma 108% | EKVX NSCLC 105% | SN12C renal 90.2% | UO-31 renal 116% | TK-10 renal 121% | ACHN renal 95.2% | CAKI-1 renal 95.9% | A498 renal 114% | CCRF-CEM leukemia 102% | MOLT-4 leukemia 98.4% | SR leukemia 98% | RPMI-8226 leukemia 105% | OVCAR-5 ovarian 93.2% | OVCAR-4 ovarian 108% | SK-OV-3 ovarian 110% | IGROV1 ovarian 130% | OVCAR-3 ovarian 109% | HS 578T breast 103% | NCI/ADR-RES ovarian 109%

COc1cc2c3c(n(C)c(=O)c2cc1OC)-c1cc2c(cc1C3=O)OCO2
inactive: SK-MEL-2 melanoma 113% | EKVX NSCLC 94.2% | SN12C renal 87% | UO-31 renal 32.6% | TK-10 renal 101% | ACHN renal 26.6% | CAKI-1 renal 24.3% | A498 renal 75.5% | CCRF-CEM leukemia 29.5% | MOLT-4 leukemia 18.3% | SR leukemia 17.6% | RPMI-8226 leukemia 48.2% | OVCAR-5 ovarian 78.4% | OVCAR-4 ovarian 55.8% | SK-OV-3 ovarian 74.6% | IGROV1 ovarian 11.3% | OVCAR-3 ovarian 104% | HS 578T breast 102% | NCI/ADR-RES ovarian 77.5%

O/N=C/c1ccc(O)cc1O
inactive: SK-MEL-2 melanoma 92.9% | EKVX NSCLC 102% | SN12C renal 98% | UO-31 renal 99% | TK-10 renal 102% | ACHN renal 95.9% | CAKI-1 renal 101% | A498 renal 85.9% | CCRF-CEM leukemia 86.5% | MOLT-4 leukemia 102% | SR leukemia 110% | RPMI-8226 leukemia 94.8% | OVCAR-5 ovarian 94.7% | OVCAR-4 ovarian 109% | SK-OV-3 ovarian 103% | IGROV1 ovarian 117% | OVCAR-3 ovarian 112% | NCI/ADR-RES ovarian 104%

S=c1nn[nH]c2ccccc12
inactive: SK-MEL-2 melanoma 102% | EKVX NSCLC 117% | SN12C renal 93.4% | UO-31 renal 67.1% | TK-10 renal 109% | ACHN renal 93.2% | CAKI-1 renal 98.3% | A498 renal 109% | CCRF-CEM leukemia 111% | MOLT-4 leukemia 108% | SR leukemia 92.2% | RPMI-8226 leukemia 117% | OVCAR-8 ovarian 103% | OVCAR-4 ovarian 114% | SK-OV-3 ovarian 99.8% | IGROV1 ovarian 97.7% | OVCAR-3 ovarian 111% | HS 578T breast 109% | NCI/ADR-RES ovarian 105%

Cc1cc(C)cc(NCCC#N)c1
inactive: SK-MEL-2 melanoma 98.3% | EKVX NSCLC 103% | SN12C renal 110% | UO-31 renal 96.5% | TK-10 renal 129% | ACHN renal 107% | CAKI-1 renal 107% | A498 renal 111% | CCRF-CEM leukemia 96.8% | MOLT-4 leukemia 91.4% | RPMI-8226 leukemia 106% | OVCAR-8 ovarian 126% | OVCAR-5 ovarian 112% | OVCAR-4 ovarian 102% | SK-OV-3 ovarian 106% | IGROV1 ovarian 110% | OVCAR-3 ovarian 105% | HS 578T breast 134% | NCI/ADR-RES ovarian 110%

COC(=O)c1cccc(Br)c1
inactive: SK-MEL-2 melanoma 110% | EKVX NSCLC 87.1% | SN12C renal 104% | UO-31 renal 101% | TK-10 renal 106% | ACHN renal 108% | CAKI-1 renal 102% | A498 renal 86.3% | CCRF-CEM leukemia 98.2% | MOLT-4 leukemia 111% | RPMI-8226 leukemia 106% | OVCAR-8 ovarian 112% | OVCAR-5 ovarian 88.8% | OVCAR-4 ovarian 112% | SK-OV-3 ovarian 118% | IGROV1 ovarian 116% | OVCAR-3 ovarian 121% | HS 578T breast 117% | NCI/ADR-RES ovarian 106%

O=C(O)[C@@H]1[C@H]2C[C@H]3c4[nH]c5ccccc5c4CCN3C[C@@H]2CC[C@@H]1O
inactive: SK-MEL-2 melanoma 30.5% | EKVX NSCLC 110% | SN12C renal 107% | UO-31 renal 82.8% | TK-10 renal 104% | ACHN renal 100% | CAKI-1 renal 105% | A498 renal 130% | CCRF-CEM leukemia 103% | MOLT-4 leukemia 139% | RPMI-8226 leukemia 111% | OVCAR-8 ovarian 87.6% | OVCAR-5 ovarian 105% | OVCAR-4 ovarian 103% | SK-OV-3 ovarian 115% | IGROV1 ovarian 114% | OVCAR-3 ovarian 111% | HS 578T breast 102% | NCI/ADR-RES ovarian 112%

Cc1c(O)cccc1O
inactive: SK-MEL-2 melanoma 93.5% | EKVX NSCLC 106% | SN12C renal 88% | UO-31 renal 111% | TK-10 renal 104% | ACHN renal 107% | CAKI-1 renal 61% | A498 renal 125% | CCRF-CEM leukemia 100% | MOLT-4 leukemia 90% | SR leukemia 84% | OVCAR-8 ovarian 106% | OVCAR-5 ovarian 106% | OVCAR-4 ovarian 108% | SK-OV-3 ovarian 97.1% | IGROV1 ovarian 159% | OVCAR-3 ovarian 109% | HS 578T breast 102% | NCI/ADR-RES ovarian 94.2%

COc1ccc(Oc2c(I)cc(CC(NC(C)=O)C(=O)O)cc2I)cc1 (configuration not stated)
inactive: SK-MEL-2 melanoma 102% | EKVX NSCLC 67.9% | SN12C renal 83.8% | UO-31 renal 71.7% | TK-10 renal 113% | ACHN renal 97.6% | CAKI-1 renal 57.4% | A498 renal 79.7% | CCRF-CEM leukemia 78.4% | MOLT-4 leukemia 60.9% | SR leukemia 83.1% | RPMI-8226 leukemia 74.3% | OVCAR-8 ovarian 83.2% | OVCAR-4 ovarian 89.4% | SK-OV-3 ovarian 105% | IGROV1 ovarian 106% | OVCAR-3 ovarian 99% | HS 578T breast 95.7% | NCI/ADR-RES ovarian 62.4%

Brc1cnc2ccccc2c1
inactive: SK-MEL-2 melanoma 100% | EKVX NSCLC 103% | SN12C renal 98.4% | UO-31 renal 78.2% | TK-10 renal 102% | ACHN renal 98.2% | CAKI-1 renal 97.7% | A498 renal 99% | CCRF-CEM leukemia 108% | MOLT-4 leukemia 101% | SR leukemia 103% | OVCAR-8 ovarian 104% | OVCAR-4 ovarian 118% | SK-OV-3 ovarian 111% | IGROV1 ovarian 107% | OVCAR-3 ovarian 99.7% | NCI/ADR-RES ovarian 102%

CCN(CC)C(=O)/C=C(/C)c1ccccc1
inactive: SK-MEL-2 melanoma 113% | EKVX NSCLC 107% | SN12C renal 104% | UO-31 renal 102% | TK-10 renal 107% | ACHN renal 110% | CAKI-1 renal 100% | A498 renal 86.6% | CCRF-CEM leukemia 100% | MOLT-4 leukemia 114% | RPMI-8226 leukemia 109% | OVCAR-8 ovarian 105% | OVCAR-5 ovarian 113% | OVCAR-4 ovarian 92.7% | SK-OV-3 ovarian 107% | IGROV1 ovarian 117% | OVCAR-3 ovarian 111% | HS 578T breast 101% | NCI/ADR-RES ovarian 102%

CN(C)CCN(Cc1ccccc1)c1ccccc1
inactive: SK-MEL-2 melanoma 124% | EKVX NSCLC 110% | SN12C renal 97.5% | UO-31 renal 107% | TK-10 renal 110% | ACHN renal 110% | CAKI-1 renal 77.2% | A498 renal 99% | CCRF-CEM leukemia 123% | MOLT-4 leukemia 90.5% | SR leukemia 88.1% | OVCAR-8 ovarian 115% | OVCAR-5 ovarian 125% | SK-OV-3 ovarian 110% | IGROV1 ovarian 124% | OVCAR-3 ovarian 121% | HS 578T breast 112% | NCI/ADR-RES ovarian 103%

CCNc1nc2c(cnn2C)c(=O)[nH]1
inactive: SK-MEL-2 melanoma 103% | EKVX NSCLC 99.4% | SN12C renal 103% | UO-31 renal 85.7% | TK-10 renal 104% | ACHN renal 107% | CAKI-1 renal 93.9% | A498 renal 97.1% | CCRF-CEM leukemia 93.9% | MOLT-4 leukemia 102% | SR leukemia 92.3% | RPMI-8226 leukemia 99.8% | OVCAR-5 ovarian 103% | OVCAR-4 ovarian 109% | SK-OV-3 ovarian 96.2% | IGROV1 ovarian 84.5% | OVCAR-3 ovarian 109% | HS 578T breast 92.5% | NCI/ADR-RES ovarian 108%

CCC/C=C(/C(C)=O)C(=O)OCC
inactive: SK-MEL-2 melanoma 132% | EKVX NSCLC 168% | SN12C renal 101% | UO-31 renal 101% | TK-10 renal 139% | ACHN renal 103% | CAKI-1 renal 128% | A498 renal 132% | CCRF-CEM leukemia 143% | MOLT-4 leukemia 135% | SR leukemia 160% | RPMI-8226 leukemia 104% | OVCAR-8 ovarian 91.8% | SK-OV-3 ovarian 117% | IGROV1 ovarian 126% | OVCAR-3 ovarian 119% | HS 578T breast 114% | NCI/ADR-RES ovarian 107%

CCOC(=O)C(O)C(O)C(=O)OCC (configuration not stated)
inactive: SK-MEL-2 melanoma 103% | EKVX NSCLC 111% | SN12C renal 102% | UO-31 renal 97.1% | TK-10 renal 102% | ACHN renal 109% | CAKI-1 renal 101% | A498 renal 101% | CCRF-CEM leukemia 107% | MOLT-4 leukemia 104% | SR leukemia 104% | RPMI-8226 leukemia 110% | OVCAR-5 ovarian 100% | OVCAR-4 ovarian 110% | SK-OV-3 ovarian 108% | IGROV1 ovarian 115% | OVCAR-3 ovarian 107% | HS 578T breast 103% | NCI/ADR-RES ovarian 108%
